Assay outcomes from PubChem.
Cruzain noTriton: qHTS Assay for Promiscuous and Specific Inhibitors of Cruzain (without detergent); Potency, µM, without a hit: max response, negative = inhibition, actives largely listed as inhibitors; purified cruzain, Z-FR-AMC fluorescence, no detergent; actives 2.3% (n = 200,000);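 also: plate controls were enzyme without inhibitor for no effect and buffer without enzyme for full effect; nearly all actives have a fitted effect of over 40% in size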
Target sequence (P25779 123-467 limits assumed): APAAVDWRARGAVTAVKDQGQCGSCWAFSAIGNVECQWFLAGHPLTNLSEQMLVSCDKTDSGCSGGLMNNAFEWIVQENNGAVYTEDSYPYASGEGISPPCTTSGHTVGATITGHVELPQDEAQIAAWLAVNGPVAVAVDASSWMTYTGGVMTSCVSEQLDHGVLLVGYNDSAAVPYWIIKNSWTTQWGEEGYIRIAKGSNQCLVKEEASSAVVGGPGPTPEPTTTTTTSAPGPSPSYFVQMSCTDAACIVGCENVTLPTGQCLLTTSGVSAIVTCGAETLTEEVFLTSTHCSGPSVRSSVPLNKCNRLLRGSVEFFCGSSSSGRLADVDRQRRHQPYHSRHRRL
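Purified cruzain at 1.5 nM, pre-incubated 15 min with compound at room temperature in 100 mM sodium acetate pH 5.5, 5 mM DTT, 0.00005% Triton X-100. Reaction started with 2 uM Z-FR-AMC; AMC fluorescence increase over 60 s gives rate.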
Cruzain inh Det: qHTS Assay for Promiscuous and Specific Inhibitors of Cruzain (with detergent); Cruzipain (Trypanosoma cruzi), P25779; Potency, µM, inactives show max response, negative = inhibition, actives largely listed as inhibitors; actives 0.43% (n = 200,000); AID 1478, 2009; purified cruzain, Z-FR-AMC fluorescence, 0.01% Triton;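 also: plate controls were neutral wells for no effect and buffer without enzyme for full effect; nearly all actives have a fitted effect of over 40% in size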
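Detergent-containing run (0.01% Triton X-100) in acetate buffer pH 5.5 with 5 mM DTT: enzyme at 1.5 nM final, 15 min compound preincubation at room temperature, then 2 uM Z-FR-AMC substrate. Activity taken as 60 s fluorescence increase at 360/450 nm.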
Papain counter: qHTS Assay for Inhibitors of Papain: Counterscreen for Cruzain Assay. purified papain, Z-FR-AMC fluorescence cleavage. shares compounds with Cruzain inh Det. Potency, µM, for inactives: max response, negative = inhibition, most hits filed as inhibitors. actives 41% (n = 410);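 also: 0% = no-compound wells and -100% = no-enzyme wells; nearly all actives have a fitted effect of over 35% in size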
Target sequence (P00784 whole entry, looked up): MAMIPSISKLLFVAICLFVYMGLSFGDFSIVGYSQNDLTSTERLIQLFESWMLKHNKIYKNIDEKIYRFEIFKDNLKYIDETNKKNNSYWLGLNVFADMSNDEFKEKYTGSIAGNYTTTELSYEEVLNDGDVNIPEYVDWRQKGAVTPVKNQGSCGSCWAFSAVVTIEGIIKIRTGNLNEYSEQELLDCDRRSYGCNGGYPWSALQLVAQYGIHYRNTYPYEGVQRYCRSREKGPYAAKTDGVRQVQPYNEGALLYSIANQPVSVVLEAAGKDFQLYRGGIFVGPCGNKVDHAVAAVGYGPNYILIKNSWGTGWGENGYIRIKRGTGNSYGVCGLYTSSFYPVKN
An asterisk follows results filed as active; ? = inconclusive; nt = not tested or not shown. In the library only some 2.4% were active in any assay of this set; here they are far more common. Calls follow the shape of the dose curve; as a rule, active = well fitted curve in the direction sought with a large enough effect; inconclusive = small, poorly fitted or top-dose-only effect, or another doubt; inactive = no such curve, though single readings can be large; an effect the other way counts as inactive or inconclusive. Potency is read from the fitted curve at half-maximal effect.

SMILES	Cruzain noTriton	Cruzain inh Det	Papain counter
CN(C)c1nc(C#N)nc(N2CCOCC2)n1	3.2µM*	4µM*	2.2µM*
O=C(C[N+]12CN3CN(CN(C3)C1)C2)c1ccc(-c2ccccc2)cc1	?	5%	nt
COc1cccc(CNC(=O)c2ccc3c(c2)N(Cc2ccc(F)cc2Cl)C(=O)c2ccccc2S3)c1	13µM*	1%	7%
COc1ccc(C(=O)Nc2cc(C)c(O)c(-c3nc4ccccc4s3)c2)cc1OC	-2%	1%	nt
Cc1cc2c3c(cccc3n1)C(=O)c1ccccc1-2	17%	-1%	nt
Cc1ccc(NC(=O)Cc2ccc(-n3c(C)nc4cccnc43)cc2)cc1C	?	-5%	nt
COc1ccccc1C(=O)Nc1cc(-c2ccc(C)cc2)no1	4%	-11%	nt
COc1ccccc1CN1CC[C@@]2(CCCN(C(=O)c3ccco3)C2)C1	0%	3%	nt
Cc1nc2c(=O)n(C)c(=O)nc-2n(C)n1	0.5µM*	1µM*	-1%
CC(C)(C)OC(=O)N[C@@H](Cc1ccccc1)c1nnc(SCC(=O)O)o1	-13%	25µM*	-21%
O=C(O)C[SH+]CC(=O)O.O=C(O)C[SH+]CC(=O)O.[Cu]	5%	4%	nt
COc1ccc(CNc2ccnc(-c3c(C)noc3C)n2)c(OC)c1	0%	4%	nt
COc1ccc(CNc2ccnc(-c3cccc(C#N)c3)n2)c(OC)c1	11%	-7%	nt
CNc1oc(/C=C/c2cc(OC)c(OC)c(OC)c2)nc1C#N	10µM*	28µM*	8.9µM*
COC(=O)N[C@@H](c1cccc(C)c1)C(C(C)=O)C(=O)OC (stereo partly drawn)	0%	2%	nt
Cc1cc(C)nc(NC(=NCCc2c[nH]c3ccccc23)NC(=O)c2ccco2)n1	?	-3%	nt
Cc1ccc(C)c(CN2C(=O)c3ccccc3Sc3ccc(C(=O)NCc4ccc5c(c4)OCO5)cc32)c1	20µM*	-1%	8%
NS(=O)(=O)c1ccc(N/C=C\C(=O)c2ccc3ccccc3c2)cc1	6.3µM*	8.9µM*	6%
OCCN(CCO)c1ccc(C(c2ccccc2Cl)c2ccc(N(CCO)CCO)cc2Cl)c(Cl)c1	?	-9%	-5%
COc1ccccc1OCCn1c(CCNC(=O)C2CCCCC2)nc2ccccc21	nt	nt	2%
O=C(Cn1c2ccccc2c(=O)c2ccccc21)Nc1cccc(F)c1	-28%	0.79µM*	-4%
N[C@]1(C(=O)O)CCc2cc(P(=O)(O)O)ccc21	-6%	0%	nt
CC(C)c1nn2c(=O)cc(COC(=O)c3ccc(NC(=O)c4cccs4)cc3)nc2s1	-5%	0%	nt
COc1ccc(C(C(=O)NC2CCCC2)N(C(=O)c2ccoc2C)c2ccccc2)cc1 (stereo not drawn)	-7%	-2%	nt
COc1ccc(C)cc1NC(=O)C(OC(=O)c1ccc([N+](=O)[O-])o1)c1ccccc1 (stereo not drawn)	?	-8%	nt
SMILES	Cruzain noTriton	Cruzain inh Det	Papain counter
Cc1cccc(CNc2ncnc3ccc(-c4ccc(C(=O)N(C)C)cc4)cc23)c1	?	-2%	nt
Cc1ccccc1OCCC(=O)NCCc1ccc(S(N)(=O)=O)cc1	9%	0%	nt
Cc1ccc(OCc2nnc(NC(=O)c3ccco3)s2)cc1	-11%	-1%	nt
O=C1NN(c2ccc(Cl)c(Cl)c2)C(=O)/C1=C/c1cccc(OC(=O)c2cccs2)c1	7%	20µM*	18µM*
N#Cc1nc(N2CCOCC2)nc(N2CCOCC2)n1	1.3µM*	1.1µM*	1.3µM*
COc1ccc2c(c1-c1c3c(cc(Br)c1OC)CCCC3)CCCC2	9%	2%	nt
CCOC(=O)CNc1nc(C#N)nc(N2CCOCC2)n1	2µM*	2.2µM*	2.2µM*
Clc1cc2c(c(CSC3=NCN(CC4CC4)CN3)c1)OCOC2	-14%	-1%	nt
COc1ccc(-n2c(Cc3cccn3C)nnc2SCC(=O)Nc2ccc3c(c2)OCO3)cc1	19%	-1%	nt
COc1ccc(C(=O)NNC(=S)NC(=O)c2cc(-c3ccccc3)nc3ccccc23)cc1	?	-1%	nt
CCc1ccc(OCCn2c(CCNC(=O)C3CCCCC3)nc3ccccc32)cc1	nt	nt	-5%
CCOc1nc(C#N)nc(N2CCOCC2)n1	nt	nt	4µM*
COc1ccc2c(c1)CCc1sc(NC(=O)c3ccc(C)cc3)nc1-2	-8%	-6%	nt
O=C(/C=C/c1ccc2c(c1)OCO2)Nc1ccc(-n2nncc2-c2ccccc2)cc1	nt	nt	14µM*
Cc1ccccc1-c1nc(Nc2ccncc2)c2ccccc2n1	16%	0%	nt
CCC(Cn1nnc2ccccc2c1=O)NC(=O)Nc1cc(Cl)ccc1OC (stereo not drawn)	2%	-1%	nt
O=c1cc(CSc2n[nH]c(-c3ccccc3)n2)[nH]c2ccccc12	-24%	-7%	nt
Cc1cc(-c2ccc(C)c(S(=O)(=O)NC(c3cccs3)C(C)C)c2)on1 (stereo not drawn)	-13%	-5%	nt
CC(C)CC(=O)C[C@H](O)C(Cl)(Cl)Cl	4%	5%	nt
N#Cc1nc(Nc2cc(Cl)cc(Cl)c2)nc(NC2CCCC2)n1	nt	nt	1.4µM*
COc1ccc(NC(=O)c2cc3c(=O)n(C)c4cc(Cl)ccc4c3s2)cc1Cl	-5%	0%	nt
O=C(Nc1ccc(Cl)c(-c2nc3ccccc3o2)c1)c1ccc(-c2cccc([N+](=O)[O-])c2)o1	-27%	-3%	nt
O=C1CS(=O)(=O)C2(C(=O)Nc3ccccc32)N1c1cccc(Cl)c1 (stereo not drawn)	-25%	-3%	nt
N#Cc1nc(N(c2ccccc2)c2ccccc2)nc(-n2cccc2)n1	nt	nt	10µM*
Cc1ccc(N=Cc2nc(-c3ccco3)oc2O)cc1	-16%	-16%	nt
SMILES	Cruzain noTriton	Cruzain inh Det	Papain counter
N#Cc1nc(N2CCCC2)nc(N(c2ccccc2)c2ccccc2)n1	nt	nt	2µM*
N#Cc1nc(Nc2ccc3ccccc3c2)nc(NC2CCCC2)n1	nt	nt	2µM*
Nc1ccc2c(c1)C(=O)c1ccccc1C2=O	-19%	1%	nt
COC(=O)CCC(C)C1CCC2C3CC[C@H]4CC(O)CC[C@@]4(C)C3CC(O)[C@]12C (stereo partly drawn)	?	-9%	-6%
O=C(Nc1nccs1)C1CCN(S(=O)(=O)c2c(Cl)cccc2Cl)CC1	-19%	-5%	nt
N#C[C@@H](N=Nc1ccccc1C(=O)O)C(N)=O	8%	-5%	nt
CCc1ccccc1NC(=O)Cn1nnc(C(=O)Nc2ccc(OC)c(OC)c2)c1N	14%	0%	nt
Cc1ccc(Cl)cc1N1CCN(c2nc3ccccc3c3nc(-c4cccnc4)nn23)CC1	10%	5%	nt
CSc1nc(N(CCO)CCO)c2sc3nc(-c4ccco4)c4c(c3c2n1)CCC4	3.2µM*	10µM*	13µM*
O=[N+]([O-])c1ccc(Cl)c(/C=N/N2CCN(Cc3ccc(Cl)cc3)CC2)c1	-3%	-7%	nt
N#Cc1nc(N2CCCCC2)nc(N2CCOCC2)n1	1µM*	0.89µM*	1µM*
O=C(/C=C\c1ccc2c(c1)OCO2)NC1CC(=O)N(c2ccc(Cl)cc2)C1 (stereo not drawn)	-9%	-1%	nt
CN1CCN(c2ncc3nc(CCc4ccccc4)c(=O)n(C)c3n2)CC1	-5%	-20%	nt
Cc1ccc2[nH]c(=O)c(CN(Cc3ccco3)Cc3nnnn3Cc3ccccc3)cc2c1	nt	nt	-18%
Cc1ccc(COc2ccc3oc(-c4ccccc4)c(C(=O)O)c3c2)cc1	20µM*	?	32µM*
Cc1ccc(-c2noc(-c3ccc(N4CCOCC4)c([N+](=O)[O-])c3)n2)cc1	1%	-10%	nt
COc1ccc(Nc2nc(C#N)nc(NC3CCCC3)n2)cc1	nt	nt	0.56µM*
O=C(NCCCc1nc2ccccc2n1CCCOc1ccccc1)C1CCCCC1	nt	nt	10%
COc1ccccc1/C=C/C(=O)c1ccc(Cl)cc1	11%	-1%	nt
CCOc1ccc(NC(=O)Cn2c3ncccc3c(=O)n2-c2ccc(CC)cc2)cc1	11%	0%	nt
